Cruzain noTriton: cruzain (T. cruzi) inhibition without detergent; P25779; purified cruzain, Z-FR-AMC fluorescence, no detergent; Potency, µM, without a hit: max response, negative = inhibition, usual class: inhibitors; 200,000 tested, 2.3% active;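 also: plate controls were enzyme without inhibitor for no effect and buffer without enzyme for full effect; nearly all actives have a fitted effect of over 40% in size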
Target sequence (P25779 123-467 limits assumed): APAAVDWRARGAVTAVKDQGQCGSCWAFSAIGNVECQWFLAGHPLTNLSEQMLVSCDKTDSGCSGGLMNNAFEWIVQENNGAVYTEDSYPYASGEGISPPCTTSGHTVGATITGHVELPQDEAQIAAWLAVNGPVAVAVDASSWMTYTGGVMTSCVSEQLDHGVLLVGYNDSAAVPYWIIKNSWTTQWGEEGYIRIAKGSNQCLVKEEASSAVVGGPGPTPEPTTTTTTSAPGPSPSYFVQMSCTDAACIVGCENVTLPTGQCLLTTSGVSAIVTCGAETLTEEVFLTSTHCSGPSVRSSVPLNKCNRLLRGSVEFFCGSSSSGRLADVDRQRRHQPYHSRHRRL
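Purified cruzain at 1.5 nM, pre-incubated 15 min with compound at room temperature in 100 mM sodium acetate pH 5.5, 5 mM DTT, 0.00005% Triton X-100. Reaction started with 2 uM Z-FR-AMC; AMC fluorescence increase over 60 s gives rate.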
Cruzain Triton: blocks cruzain activity in presence of Triton detergent. Potency, µM, for inactives: max response, negative = inhibition, usual class: inhibitors. purified cruzain, Z-FR-AMC fluorescence, 0.01% Triton. P25779. AID 1478. 200,000 tested, 0.43% active;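 also: plate controls were neutral wells for no effect and buffer without enzyme for full effect; nearly all actives have a fitted effect of over 40% in size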
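Sodium acetate buffer (100 mM, pH 5.5) containing 5 mM DTT and 0.01% Triton X-100 hosted 1.5 nM cruzain and test compound for 15 min at room temperature. Cleavage of 2 uM Z-FR-AMC was then tracked by fluorescence.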
* hit, by the source's call. A selection: hits, their analogues and other compounds. The true share with any hit is near 2.4%. Calls follow the shape of the dose curve; as a rule, active = well fitted curve in the direction sought with a large enough effect; inconclusive = small, poorly fitted or top-dose-only effect, or another doubt; inactive = no such curve, though single readings can be large; an effect the other way counts as inactive or inconclusive. Potency is read from the fitted curve at half-maximal effect.

Screening COc1ccc(-c2c[n+]3c4n2CCCCC4=C(c2ccc(Br)cc2)C3)cc1 returned Cruzain noTriton 10µM* and Cruzain Triton -26%.
For CCOc1ccc(-c2nc(SCC(=O)Nc3ccc(C)c(C)c3)n3[nH]c(=O)cc3n2)cc1 the results were Cruzain noTriton 6% and Cruzain Triton 2%.
COc1ccccc1OCc1nnc(SCC(=O)Nc2ccc(C)cc2)n1C was read as Cruzain noTriton 8% and Cruzain Triton 3%.
For COc1ccccc1-n1ncc2c(=O)[nH]c(SCC(=O)Nc3ccc(Cl)cc3)nc21 the results were Cruzain noTriton -2% and Cruzain Triton -1%.
Screening O=c1[nH]c(-c2ccc(Cl)cc2)nc2c1cnn2-c1ccccc1 returned Cruzain noTriton 25µM* and Cruzain Triton 5%.
`COc1cccc(-c2ccc3c(N)c(C(=O)c4ccc(Br)cc4)sc3n2)c1` gave Cruzain noTriton 7.9µM* and Cruzain Triton -3%.
For COc1ccccc1NC(=O)c1ccccc1NC(=O)c1cc(Cl)ccc1NC(=O)c1ccco1 the results were Cruzain noTriton 16µM* and Cruzain Triton -5%.
For COC(=O)N/N=C/c1ccc(-c2cccc(Cl)c2)o1 the results were Cruzain noTriton 2% and Cruzain Triton -11%.
For Cc1cc(OCCCSc2nc(-c3ccc(C(C)(C)C)cc3)nc3cc(=O)[nH]n23)ccc1Cl the results were Cruzain noTriton inconclusive and Cruzain Triton -7%.
`CCc1ccc2[nH]c(=O)c(CN(Cc3ccccc3)Cc3nnnn3Cc3ccco3)cc2c1` gave Cruzain noTriton 6% and Cruzain Triton -12%.
`O=C(CN1C(=O)C2(SCC(=O)N2c2ccc(F)c(F)c2)c2ccccc21)Nc1cccc(Cl)c1` (stereo not drawn) gave Cruzain noTriton inconclusive and Cruzain Triton -6%.
For CCCN1CCc2nc(N3CCN(c4ncccn4)CC3)ncc2C1 the results were Cruzain noTriton -11% and Cruzain Triton -1%.
For CCOC(=O)c1[nH]c2ccc(OC)cc2c1NC(=O)c1nonc1C the results were Cruzain noTriton 4% and Cruzain Triton 6%.
For COc1ccc(C(=O)c2ccc(Cl)cc2)cc1 the results were Cruzain noTriton 6% and Cruzain Triton -3%.
Screening Cc1ccc(NC(=O)c2ccc(N/N=C/c3cccc(O)c3)c([N+](=O)[O-])c2)cc1 returned Cruzain noTriton 10µM* and Cruzain Triton 0%.
Cc1cc(NC(=O)c2cc(-c3ccc(C)s3)nc3ccccc23)no1 was read as Cruzain noTriton -1% and Cruzain Triton -8%.
`CC(=O)N1CCCC1c1nc2ccccc2n1Cc1ccccc1Cl` (stereo not drawn) gave Cruzain noTriton 5% and Cruzain Triton -6%.
For CCc1ccc(C2C(C#N)=C(N)SC(N)=C2C#N)cc1 the results were Cruzain noTriton -12% and Cruzain Triton -18%.
For CC1CN(C(=O)c2ccccc2)C(=Nc2cccc(S(=O)(=O)N(C)C)c2)S1 (stereo not drawn) the results were Cruzain noTriton 3% and Cruzain Triton 0%.
Screening COC(=O)/C(=C/c1ccco1)NC(=O)c1ccccc1 returned Cruzain noTriton 7% and Cruzain Triton -11%.
For CCC(C)Sc1nc2c(cnn2-c2ccccc2)c(=O)[nH]1 (stereo not drawn) the results were Cruzain noTriton 5% and Cruzain Triton 2%.
COc1ccccc1NS(=O)(=O)c1ccc(Cl)c(NC(=S)NC(=O)C2CCCC2)c1 was read as Cruzain noTriton inconclusive and Cruzain Triton -13%.
For Cc1cccc(CS(=O)(=O)c2nnc([C@H](Cc3ccccc3)NC(=O)OC(C)(C)C)o2)c1 the results were Cruzain noTriton 16µM* and Cruzain Triton 16µM*.
`CCOc1ccc(NC(=O)c2oc3ccccc3c2NC(=O)c2cc(C)cc(C)c2)cc1` gave Cruzain noTriton 1% and Cruzain Triton -1%.
Screening COc1cc(OC)c(NC(=O)N2CCc3c([nH]c4ccccc34)C2c2ccccc2F)cc1Cl (stereo not drawn) returned Cruzain noTriton 16µM* and Cruzain Triton -4%.
For Oc1c(Br)cc2oc3c(c2c1CNCc1ccccc1)CCCC3 the results were Cruzain noTriton 32µM* and Cruzain Triton -8%.
CO[C@H]1[C@@H](OC(N)=O)[C@H](O)[C@@H](Oc2ccc3c(O)c(NC(=O)c4ccc(O)c(CC=C(C)C)c4)c(=O)oc3c2C)OC1(C)C was read as Cruzain noTriton inconclusive and Cruzain Triton -9%.
For Cc1cccn2c(=O)c3cc(C(=O)N4CCN(C(=O)c5ccco5)CC4)n(C)c3nc12 the results were Cruzain noTriton -3% and Cruzain Triton -5%.
For COc1ccccc1Oc1ccc2c(c1)C(=O)N(c1ccc(O)cc1)C2=O the results were Cruzain noTriton 20µM* and Cruzain Triton 1%.
For CCOCCCN1C(=O)CN(C2CCCCCC2)C(=O)C1c1ccc(OC(C)C)c(OC)c1 (stereo not drawn) the results were Cruzain noTriton inconclusive and Cruzain Triton 0%.
Cc1ccc(-c2cn(-c3ccc(Cl)cc3)c(S(=O)(=O)CC(=O)Nc3ccccc3)n2)cc1 was read as Cruzain noTriton 16µM* and Cruzain Triton -18%.
Screening CCn1c(=N)c(C(=O)NC)cc2c(=O)n3cccc(C)c3nc21 returned Cruzain noTriton inconclusive and Cruzain Triton 14µM*.
Screening COCCn1c(=NC(=O)c2sc3ccccc3c2Cl)sc2cc(S(N)(=O)=O)ccc21 returned Cruzain noTriton 6% and Cruzain Triton -15%.
